# From PubChem BioAssay
# POLB inh: DNA polymerase beta (human) inhibition; Pol beta primer extension/strand displacement, fluorescence kinetic; actives 1.3% (n = 340,000); Potency, µM (top dose mostly 114 µM), for the others: at the top dose activity change, negative = inhibition, usual class: inhibitors; AID 485314; P06746; further: potency means the concentration at half of the fitted maximal effect; on the % scale 0 is the no-effect control and ±100 the full control effect
#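 Pol beta (10 nM) and compounds were preincubated 15 min at room temperature, then 50 nM substrate (final) started primer extension/strand displacement. Reads were taken at 0 and 10 min; concentration-response data were fitted to a four-parameter Hill equation.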
# Pol kappa inh-1: DNA polymerase kappa (human) inhibition. Q9UBT6. purified Pol kappa, fluorescent DNA synthesis assay, 10 min. Potency, µM (doses to about 107 µM), without a hit: at the top dose activity, negative = inhibition, actives largely listed as inhibitors. actives 0.53% (n = 400,000); further: potency means the concentration at half of the fitted maximal effect; on the % scale 0 is the no-effect control and ±100 the full control effect
#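 10 nM Pol kappa preincubated 15 min at room temperature with compounds, then reaction started with substrate at 50 nM final. Fluorescence read kinetically at 0 and 10 min; buffer-only wells served as negative control.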
# PI5P4Ka inh: blocks human PI5P4K alpha kinase activity | P48426 | PI5P4Kalpha enzyme, ADP-Glo luminescence, 60 min; active compounds read low | max response, % | actives 1.2% (n = 330,000) | AID 652105; active means max response of -50% or lower; inconclusive means between -30% and -50%; inactive means -30% or higher; further: value at the top dose of about 77 µM; on the % scale 0 is the no-effect control and ±100 the full control effect
#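 PI5P4Kalpha ADP-Glo assay; 5 microM ATP final; 60 min RT reaction; HEPES pH 7.4/EGTA/CHAPS, 5% DMSO; controls lacking substrate or enzyme; luminescent end-point.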
# Pol eta inh-1: blocks human DNA polymerase eta activity | Q9Y253 | recombinant Pol eta, fluorescent DNA replication assay | Potency, µM (highest dose often 114 µM), for inactives: top-dose activity change, negative = inhibition, actives largely listed as inhibitors | actives 1.2% (n = 390,000) | AID 588591; further: potency means the concentration at half of the fitted maximal effect; on the % scale 0 is the no-effect control and ±100 the full control effect
#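 Pol eta at 10 nM preincubated with compounds 15 min at room temperature; reaction started with fluorescent substrate (50 nM final) and read kinetically at 0 and 10 min.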
# POLI inh: inhibitors of human DNA polymerase iota. Q9UNA4. Pol iota fluorescent replication assay, 10 min. Potency, µM (highest dose often 115 µM), inactives show at the top dose activity, negative = inhibition, hits mostly inhibitors. actives 1% (n = 390,000); further: potency means the concentration at half of the fitted maximal effect
# Target sequence (Q9UNA4 whole entry, looked up): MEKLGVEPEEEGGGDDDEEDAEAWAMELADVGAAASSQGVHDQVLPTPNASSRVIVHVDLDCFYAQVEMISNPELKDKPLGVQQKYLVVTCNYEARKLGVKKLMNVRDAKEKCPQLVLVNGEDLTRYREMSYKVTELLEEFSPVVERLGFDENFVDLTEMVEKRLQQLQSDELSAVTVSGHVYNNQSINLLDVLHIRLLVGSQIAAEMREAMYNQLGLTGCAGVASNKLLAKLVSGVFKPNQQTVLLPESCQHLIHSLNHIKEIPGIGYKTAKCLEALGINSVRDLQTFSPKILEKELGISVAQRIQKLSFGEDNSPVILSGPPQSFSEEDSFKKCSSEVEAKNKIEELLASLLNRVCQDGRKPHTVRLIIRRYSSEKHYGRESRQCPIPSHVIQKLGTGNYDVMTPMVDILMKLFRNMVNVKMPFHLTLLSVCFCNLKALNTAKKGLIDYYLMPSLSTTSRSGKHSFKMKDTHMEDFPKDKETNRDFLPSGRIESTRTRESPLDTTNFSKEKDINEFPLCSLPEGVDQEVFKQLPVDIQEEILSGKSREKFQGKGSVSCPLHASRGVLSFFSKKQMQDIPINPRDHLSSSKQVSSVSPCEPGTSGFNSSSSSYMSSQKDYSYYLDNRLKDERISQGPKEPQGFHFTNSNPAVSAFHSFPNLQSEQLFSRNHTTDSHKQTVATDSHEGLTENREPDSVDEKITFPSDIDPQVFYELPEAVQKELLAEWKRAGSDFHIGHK
#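 Fluorescent replication assay read twice, at 0 min and 10 min after adding 50 nM (final) substrate. Enzyme (10 nM) and compounds were first incubated 15 min at room temperature; enzyme-free buffer wells were negative controls.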
# PI4K2A block: PI4K2A (human) kinase inhibition | actives 0.13% (n = 420,000) | AID 1346378 | Q9BTU6 | activity change, negative = inhibition, % at 76.9 µM | purified PI4K2A, ADP-Glo luminescence, 1 h; active compounds read low; in the data active means activity change below about -50%; inconclusive means mostly about -30% to -49%;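 further: -100% = wells without enzyme as full effect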
#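 In this quantitative HTS, ADP production by PI4K2A was quantified luminescently after 1 h at ambient temperature; 100 microM adenosine served as plate-quality control.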
# TbPGK inh: blocks T. brucei phosphoglycerate kinase | shares compounds with Pol kappa inh-1 | TbPGK coupled GAPDH assay, Kinase-Glo luminescence | Potency, µM (series often up to 57.5 µM), for the others: at the highest dose activity change, negative = inhibition, actives largely listed as inhibitors | actives 79% (n = 500) | AID 686980; further: potency means the concentration at half of the fitted maximal effect; on the % scale 0 is the no-effect control and ±100 the full control effect; nearly all actives have a fitted effect of over 65% in size
# POLI cherry-pick: Human Pol iota inhibitor confirmatory assay; shares compounds with Pol kappa inh-1; Pol iota primer extension, TAMRA/BHQ fluorescence; Potency, µM, usual class: inhibitors; actives 77% (n = 1,500); further: potency means the concentration at half of the fitted maximal effect
# Pol kappa inh-2: confirmation of human DNA polymerase kappa inhibitors. shares compounds with Pol eta inh-1. purified Pol-kappa, fluorescent strand-displacement substrate. Potency, µM, most hits filed as inhibitors. actives 76% (n = 920); further: potency means the concentration at half of the fitted maximal effect
# Pol eta inh-2: confirmation of human DNA polymerase eta inhibitors. Pol eta primer extension, TAMRA/BHQ fluorescence, 10 min. shares compounds with Pol eta inh-1. actives 64% (n = 2,600). Potency, µM, actives largely listed as inhibitors. AID 720502; further: potency means the concentration at half of the fitted maximal effect
# * = called active by the depositor; i = inactive; ? = inconclusive; nt = no result shown; [ ] = another dose, or the depositor's remark. An excerpt weighted towards active compounds, which were near 2.8% of everything screened. Unless noted, the call rests on the fitted dose curve; in most records, active means well fitted curve in the direction sought with a large enough effect; inconclusive means small, poorly fitted or top-dose-only effect, or another doubt; inactive means no such curve, though single readings can be large; an effect the other way counts as inactive or inconclusive.
SMILES,POLB inh,Pol kappa inh-1,PI5P4Ka inh,Pol eta inh-1,POLI inh,PI4K2A block,POLI cherry-pick,Pol eta inh-2,others
Cc1ccccc1N1C(=O)CC(=O)NC1=O,25.8%,-0.6%,nt,-23.0%,15.4%,-5.8,nt,nt,
CCN1C(=O)NC(=O)/C(=C\c2cn(CC(=O)O)c3ccccc23)C1=O,29.6%,nt,nt,nt,nt,nt,nt,nt,
CCN1C[C@@]2(COC)CCC(OC)[C@]34C5C[C@]6(O)[C@@H](OC)C[C@](OC(C)=O)(C([C@H](OC)C23)[C@H]14)C5[C@H]6OC(=O)c1ccc(OC)cc1 (stereo partly specified),nt,14.7%[60.1 µM],nt,nt,nt,nt,nt,nt,
O=C1NC(=O)N(Cc2ccccc2Cl)C(=O)/C1=C/N1CCOCC1,-18.6%,-0.3%,?,-5.8%,10.1%,-13.5,nt,nt,
C=C1[C@@H]2C[C@]3(C(CC2=O)[C@]24C5C[C@H]3[C@H]2N(CC)C[C@]5(C)CC[C@@H]4O)[C@@H]1O (stereo partly specified),nt,17.4%[60.1 µM],nt,nt,nt,nt,nt,nt,
Cc1cc2c(cc1C)-n1c(-c3ccccc3)c3c(=O)n(C)c(=O)n(C)c3c1C(c1ccco1)N2 (stereo unspecified),?,-6.0%,nt,0.0%,-15.8%,0.3,nt,nt,
Cn1c(=O)oc2cc(S(=O)(=O)N3CCCC(C(=O)N4CCN(c5cccc(Cl)c5)CC4)C3)ccc21 (stereo unspecified),37.8%,-14.8%,nt,-16.5%,48.3%,-1.1,nt,nt,
C[n+]1c(-c2ccccc2)c2cc(N)ccc2c2ccc(N)cc21,25.1µM*,25.1µM*,-21.9,?,8.91µM*,-20.1,16.8*,67.5*,Pol kappa inh-2=2.38*
CCCCN1C(=O)/C(=C/C=C/c2ccco2)C(=O)NC1=S,3.55µM*,17.8µM*,-84.7*,3.55µM*,28.2µM*,-4.6,23.8*,16.9*,TbPGK inh=13µM*
O=C1NC(=O)N(Cc2ccccc2)C(=O)/C1=C\c1ccco1,25.1µM*,28.2µM*,-85.7*,20µM*,?,-21.6,?,33.8*,
O=C(O)Cn1cc(/C=C2\C(=O)NC(=O)N(Cc3ccco3)C2=O)c2ccccc21,10µM*,20µM*,?,1.58µM*,4.47µM*,?,3.36*,4.78*,TbPGK inh=8.19µM*
CSCC[C@H](NC(=O)[C@H](CC(C)C)NC(=O)[C@@H](Cc1cnc[nH]1)NC(=O)[C@H](Cc1ccccc1)NC(=O)[C@@H](Cc1ccccc1)NC(=O)[C@@H](N)Cc1ccc(O)cc1)C(N)=O,nt,14.6%[60.1 µM],nt,nt,nt,nt,nt,nt,
O=C1NC(=O)N(Cc2ccc(F)cc2)C(=O)/C1=C\C=C\c1ccco1,?,?,-74.7*,20µM*,14.1µM*,-11.0,?,30.1*,
COC[C@H]([C@@H](O)[C@@H](O)C(=O)NCC[C@@H](C)c1nc(/C=C/C[C@H]2OC3(C[C@H](O)[C@H]2C)OC([C@@H](C[C@@H](O)[C@@H](C)[C@@H](O)[C@@H](C)/C=C(C)/C(C)=C/C=C/C(C)=C\C#N)OC)[C@@H](OP(=O)(O)O)C3(C)C)co1)N(C)C (stereo partly specified),nt,7.6%[19.4 µM],nt,nt,nt,nt,nt,nt,
CC(N)[C@H](O)c1ccc(O)c(O)c1 (stereo partly specified),1.78µM*,2.99µM*,nt,3.16µM*,2.51µM*,-4.3,15*,37.9*,
Cc1c(C(N)=O)cc([N+](=O)[O-])cc1[N+](=O)[O-],nt,-15.7%,6.1,-3.3%,64.5%,2.4,nt,nt,
Cc1ccc(Sc2ccc(N3CCCC(C(=O)Nc4ccc(Cl)cc4)C3)nn2)cc1 (stereo unspecified),?,-13.9%,nt,-9.3%,15.2%,-6.5,nt,nt,
O=C1NC(=O)N(Cc2ccco2)C(=O)/C1=C/c1cccn1CCOc1ccccc1Cl,25.1µM*,?,-52.2*,14.1µM*,11.2µM*,?,67*,30.1*,Pol kappa inh-2=59.7*
